# Molecular target: T1, Aspartate--tRNA(Asp/Asn) ligase (Mycobacterium tuberculosis (strain ATCC 25618 / H37Rv)) (UniProt P9WFW3)
# T1 sequence (whole entry): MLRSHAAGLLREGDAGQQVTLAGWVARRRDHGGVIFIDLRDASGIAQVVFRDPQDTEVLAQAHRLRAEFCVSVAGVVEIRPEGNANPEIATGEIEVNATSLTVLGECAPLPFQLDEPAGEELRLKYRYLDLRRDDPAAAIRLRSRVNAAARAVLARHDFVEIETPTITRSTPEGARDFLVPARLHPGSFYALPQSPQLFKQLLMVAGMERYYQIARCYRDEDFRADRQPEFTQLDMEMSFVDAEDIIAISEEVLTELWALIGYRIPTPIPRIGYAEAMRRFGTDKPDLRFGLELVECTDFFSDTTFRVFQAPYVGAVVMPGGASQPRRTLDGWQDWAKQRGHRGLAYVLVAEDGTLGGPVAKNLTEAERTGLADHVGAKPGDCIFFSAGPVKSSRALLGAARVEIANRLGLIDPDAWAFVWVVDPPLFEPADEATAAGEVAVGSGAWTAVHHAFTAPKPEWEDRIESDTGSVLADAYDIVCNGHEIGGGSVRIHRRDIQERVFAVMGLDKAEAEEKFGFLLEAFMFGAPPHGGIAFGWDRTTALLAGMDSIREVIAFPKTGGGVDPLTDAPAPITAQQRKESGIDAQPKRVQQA
# Assay: Assay for Asp RNA synthetase-1 from Mycobacterium tuberculosis
# Type: functional
# Design: scale not given: in the data most compounds retested in dose-response had high values
# Settings: 30 µM
row,Compound,Percent Effect [%]
1,CCC(=O)NCc1cc(Br)ccc1OC(F)F,0.885
2,O=C1CC(c2cccs2)c2cnn(C3CCCC3)c2N1 (stereo not given),-1.62
3,O=C1O[C@@H]2CN(Cc3cccc(F)c3)C[C@@H]2N1CCCN1CCOCC1,0.287
4,CC(=O)Nc1c(C)cnn1Cc1cc(F)ccc1F,2.1
5,Cn1nccc1C(=O)N1CCOC(Cc2cccc(C(F)(F)F)c2)C1 (stereo not given),-2.91
6,CCS(=O)(=O)N1CCC(c2nnc(CN3CCOCC3)n2C)CC1,-1.39
7,CCn1nc(C)c(CNC(=O)c2cn(CC3CCCO3)nn2)c1C (stereo not given),-4.13
8,COc1ccc(NC(=O)CCC2CCCN(Cc3ncon3)C2)c(C)c1 (stereo not given),1.11
9,O=C(NCC(F)(F)F)NC1CCCc2c1cnn2CCO (stereo not given),-1.62
10,CCOc1ncccc1CNC(=O)N1CCCC1c1ccncc1 (stereo not given),-0.287
11,O=C(O)C(c1ccc2c(c1)OCO2)N1CCC(C(=O)N2CCCC2)CC1 (stereo not given),-0.103
12,O=S(=O)(Cc1ccccc1F)NCCN1CCOCC1,-2.93
13,CCOCC(=O)N1C[C@@H](NC(C)=O)[C@H](c2ccc(OC)cc2)C1,-0.287
14,Cc1ccc(CN2CCN(CC3CC3)[C@@H]3CS(=O)(=O)C[C@@H]32)cc1C,-3.05
15,O=C(NC1(c2nnn(CCO)n2)CCCC1)c1ccccc1,-6.13
16,COc1cc(CNC(=O)NCCCF)cc(Br)c1OC,-0.885
17,COc1cc(C)c(CN2CCC3(CC2)C(C(=O)O)CC(=O)N3C)cc1C (stereo not given),-0.678
18,O=C(NCCc1ccncc1)C1CCN(Cc2ccco2)CC1,-3.6
19,CCn1nc(CC(C)C)cc1C(=O)N1C[C@H](O)[C@@H](N2CCCCC2)C1,-2.61
20,O=c1oc(-c2cccs2)nn1CC(O)c1ccc(F)cc1 (stereo not given),-0.425

# From ChEMBL document CHEMBL3988442, “University of Dundee, Small-Polar-MMV Screening Library” (2021)
